{
  "source": "ChEMBL document CHEMBL2218924",
  "about": "“A broad activity screen in support of a chemogenomic map for kinase signalling research and drug discovery” (Biochem J, 2013)",
  "key": {"[1]": {"biological_target": "Tyrosine-protein kinase SYK (Homo sapiens) (UniProt P43405)", "conditions": "at 10 µM"}, "[2]": {"biological_target": "T1, Mitogen-activated protein kinase kinase kinase 7 (Homo sapiens) (UniProt O43318)", "T1 sequence (whole entry)": "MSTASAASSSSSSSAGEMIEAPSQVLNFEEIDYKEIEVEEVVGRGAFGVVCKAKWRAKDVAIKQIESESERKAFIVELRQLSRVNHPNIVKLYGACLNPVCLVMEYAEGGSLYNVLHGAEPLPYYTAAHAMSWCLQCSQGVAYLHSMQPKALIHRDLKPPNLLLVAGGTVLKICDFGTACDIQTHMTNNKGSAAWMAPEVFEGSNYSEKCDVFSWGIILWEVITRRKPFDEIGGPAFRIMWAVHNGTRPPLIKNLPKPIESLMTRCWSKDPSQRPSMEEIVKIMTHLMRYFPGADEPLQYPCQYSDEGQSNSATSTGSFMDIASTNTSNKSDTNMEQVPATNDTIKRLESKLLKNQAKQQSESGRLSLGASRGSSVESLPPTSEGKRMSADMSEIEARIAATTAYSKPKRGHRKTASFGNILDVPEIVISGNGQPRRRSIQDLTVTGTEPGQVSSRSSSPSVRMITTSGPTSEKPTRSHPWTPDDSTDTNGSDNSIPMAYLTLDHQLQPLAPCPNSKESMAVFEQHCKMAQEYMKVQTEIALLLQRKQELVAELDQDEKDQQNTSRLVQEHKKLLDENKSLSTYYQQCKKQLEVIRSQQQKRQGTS", "conditions": "at 1 µM"}, "[3]": {"biological_target": "T1, Mitogen-activated protein kinase kinase kinase 7 (Homo sapiens)", "conditions": "at 10 µM"}, "[4]": {"biological_target": "T2, Serine/threonine-protein kinase TAO1 (Homo sapiens) (UniProt Q7L7X3)", "T2 sequence (whole entry)": "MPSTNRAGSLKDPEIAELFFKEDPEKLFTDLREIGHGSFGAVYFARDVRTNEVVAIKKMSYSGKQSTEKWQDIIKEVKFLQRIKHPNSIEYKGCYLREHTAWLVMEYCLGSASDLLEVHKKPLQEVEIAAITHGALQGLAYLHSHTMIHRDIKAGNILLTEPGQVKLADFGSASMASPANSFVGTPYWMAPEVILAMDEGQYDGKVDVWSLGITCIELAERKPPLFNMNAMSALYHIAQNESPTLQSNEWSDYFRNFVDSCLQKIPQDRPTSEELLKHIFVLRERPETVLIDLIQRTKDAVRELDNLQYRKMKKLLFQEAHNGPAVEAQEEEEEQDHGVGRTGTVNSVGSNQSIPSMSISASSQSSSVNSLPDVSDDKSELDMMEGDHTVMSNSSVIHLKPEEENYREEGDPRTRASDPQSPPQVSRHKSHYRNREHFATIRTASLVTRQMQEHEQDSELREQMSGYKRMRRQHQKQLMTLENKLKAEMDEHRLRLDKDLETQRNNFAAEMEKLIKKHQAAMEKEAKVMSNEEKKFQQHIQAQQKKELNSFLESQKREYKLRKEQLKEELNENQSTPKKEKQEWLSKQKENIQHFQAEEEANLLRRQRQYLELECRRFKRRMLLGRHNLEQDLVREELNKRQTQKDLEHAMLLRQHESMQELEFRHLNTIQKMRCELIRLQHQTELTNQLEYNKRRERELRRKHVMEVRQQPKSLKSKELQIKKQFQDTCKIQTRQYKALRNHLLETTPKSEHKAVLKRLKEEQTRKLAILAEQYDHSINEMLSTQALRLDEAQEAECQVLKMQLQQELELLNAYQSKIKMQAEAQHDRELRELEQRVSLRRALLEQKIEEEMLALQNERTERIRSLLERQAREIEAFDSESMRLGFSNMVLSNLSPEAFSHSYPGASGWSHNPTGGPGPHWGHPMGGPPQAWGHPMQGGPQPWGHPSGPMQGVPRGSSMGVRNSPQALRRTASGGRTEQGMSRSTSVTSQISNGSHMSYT", "conditions": "at 1 µM"}, "[5]": {"biological_target": "T2, Serine/threonine-protein kinase TAO1 (Homo sapiens)", "conditions": "at 10 µM"}, "[6]": {"biological_target": "T3, Serine/threonine-protein kinase TAO2 (Homo sapiens) (UniProt Q9UL54)", "T3 sequence (whole entry)": "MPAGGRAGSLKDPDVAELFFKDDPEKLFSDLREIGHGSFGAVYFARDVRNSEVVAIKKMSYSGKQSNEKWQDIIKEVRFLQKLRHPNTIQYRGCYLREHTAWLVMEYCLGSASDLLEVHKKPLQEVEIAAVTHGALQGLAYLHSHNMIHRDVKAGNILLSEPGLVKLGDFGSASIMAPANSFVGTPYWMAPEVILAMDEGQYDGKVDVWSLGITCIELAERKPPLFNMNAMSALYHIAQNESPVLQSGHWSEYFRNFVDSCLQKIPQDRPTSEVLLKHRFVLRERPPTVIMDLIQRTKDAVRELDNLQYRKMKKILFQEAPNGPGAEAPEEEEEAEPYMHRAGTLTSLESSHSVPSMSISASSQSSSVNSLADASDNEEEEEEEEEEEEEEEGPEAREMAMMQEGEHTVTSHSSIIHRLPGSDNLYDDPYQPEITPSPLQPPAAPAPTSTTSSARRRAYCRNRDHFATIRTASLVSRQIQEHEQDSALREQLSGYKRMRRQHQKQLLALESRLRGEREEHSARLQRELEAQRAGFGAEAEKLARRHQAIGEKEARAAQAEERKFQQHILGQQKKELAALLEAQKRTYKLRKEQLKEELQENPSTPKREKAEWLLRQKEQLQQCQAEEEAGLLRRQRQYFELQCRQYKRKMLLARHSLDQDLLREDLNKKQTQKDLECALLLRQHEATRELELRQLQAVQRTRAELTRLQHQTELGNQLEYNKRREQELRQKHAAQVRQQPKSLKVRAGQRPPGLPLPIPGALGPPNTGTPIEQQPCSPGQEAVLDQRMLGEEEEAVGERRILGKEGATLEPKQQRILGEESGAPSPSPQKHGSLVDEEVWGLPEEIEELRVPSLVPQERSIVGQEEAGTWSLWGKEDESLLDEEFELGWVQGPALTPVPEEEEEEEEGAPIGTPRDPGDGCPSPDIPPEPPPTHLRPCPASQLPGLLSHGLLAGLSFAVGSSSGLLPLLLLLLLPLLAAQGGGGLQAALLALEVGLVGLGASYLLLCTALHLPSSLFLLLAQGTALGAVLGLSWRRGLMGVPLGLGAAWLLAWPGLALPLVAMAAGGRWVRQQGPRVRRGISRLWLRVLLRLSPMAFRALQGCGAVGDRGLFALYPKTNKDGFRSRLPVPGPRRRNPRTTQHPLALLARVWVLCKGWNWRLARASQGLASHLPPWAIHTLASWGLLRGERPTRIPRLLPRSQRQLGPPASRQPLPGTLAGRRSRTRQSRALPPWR", "conditions": "at 1 µM"}, "[7]": {"biological_target": "T3, Serine/threonine-protein kinase TAO2 (Homo sapiens)", "conditions": "at 10 µM"}, "[8]": {"biological_target": "T4, Serine/threonine-protein kinase TAO3 (Homo sapiens) (UniProt Q9H2K8)", "T4 sequence (whole entry)": "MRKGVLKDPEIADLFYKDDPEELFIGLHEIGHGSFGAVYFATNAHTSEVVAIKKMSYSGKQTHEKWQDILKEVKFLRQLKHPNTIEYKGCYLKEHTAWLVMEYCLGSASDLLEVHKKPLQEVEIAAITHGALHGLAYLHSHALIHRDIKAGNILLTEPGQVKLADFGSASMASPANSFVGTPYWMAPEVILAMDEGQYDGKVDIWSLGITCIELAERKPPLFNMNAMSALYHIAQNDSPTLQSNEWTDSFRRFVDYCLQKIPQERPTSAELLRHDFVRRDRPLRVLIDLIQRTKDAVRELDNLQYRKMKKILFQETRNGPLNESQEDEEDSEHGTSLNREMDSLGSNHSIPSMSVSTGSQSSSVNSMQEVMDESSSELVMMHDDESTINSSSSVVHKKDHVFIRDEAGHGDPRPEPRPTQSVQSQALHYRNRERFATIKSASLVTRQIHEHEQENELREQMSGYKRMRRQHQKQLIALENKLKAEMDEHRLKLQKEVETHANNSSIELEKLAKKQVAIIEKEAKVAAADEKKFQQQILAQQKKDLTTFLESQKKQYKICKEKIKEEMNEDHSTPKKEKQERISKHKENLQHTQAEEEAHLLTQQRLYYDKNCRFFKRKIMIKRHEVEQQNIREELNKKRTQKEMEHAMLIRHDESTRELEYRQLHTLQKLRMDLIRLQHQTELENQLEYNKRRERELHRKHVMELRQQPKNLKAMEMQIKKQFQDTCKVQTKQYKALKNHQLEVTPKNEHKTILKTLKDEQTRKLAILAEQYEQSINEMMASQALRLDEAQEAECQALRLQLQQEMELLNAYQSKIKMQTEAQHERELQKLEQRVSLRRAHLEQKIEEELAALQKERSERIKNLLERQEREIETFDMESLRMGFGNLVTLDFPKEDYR", "conditions": "at 1 µM"}, "[9]": {"biological_target": "T4, Serine/threonine-protein kinase TAO3 (Homo sapiens)", "conditions": "at 10 µM"}, "[10]": {"biological_target": "T5, Serine/threonine-protein kinase TBK1 (Homo sapiens) (UniProt Q9UHD2)", "T5 sequence (whole entry)": "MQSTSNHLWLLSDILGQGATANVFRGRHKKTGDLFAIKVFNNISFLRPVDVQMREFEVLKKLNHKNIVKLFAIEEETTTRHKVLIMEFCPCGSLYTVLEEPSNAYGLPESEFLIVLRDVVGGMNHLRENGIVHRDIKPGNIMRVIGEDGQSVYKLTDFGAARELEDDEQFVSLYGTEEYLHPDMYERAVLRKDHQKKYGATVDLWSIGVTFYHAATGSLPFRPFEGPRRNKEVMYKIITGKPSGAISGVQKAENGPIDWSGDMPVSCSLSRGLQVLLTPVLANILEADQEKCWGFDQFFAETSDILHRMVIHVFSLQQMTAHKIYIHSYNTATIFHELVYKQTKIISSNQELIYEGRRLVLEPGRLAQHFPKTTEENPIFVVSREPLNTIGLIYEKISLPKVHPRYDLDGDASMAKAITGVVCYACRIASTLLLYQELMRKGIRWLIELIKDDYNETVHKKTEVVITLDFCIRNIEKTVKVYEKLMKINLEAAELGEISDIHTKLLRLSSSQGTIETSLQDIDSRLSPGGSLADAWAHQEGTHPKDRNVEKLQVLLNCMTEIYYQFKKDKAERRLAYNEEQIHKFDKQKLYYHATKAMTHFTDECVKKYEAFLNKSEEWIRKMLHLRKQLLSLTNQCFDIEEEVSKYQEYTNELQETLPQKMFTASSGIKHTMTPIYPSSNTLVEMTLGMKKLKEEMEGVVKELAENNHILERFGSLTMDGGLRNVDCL", "conditions": "at 1 µM"}},
  "data": [
    {"smiles": "CC(=O)O/N=C1\\C(=C2\\C(=O)Nc3cc(Br)ccc32)Nc2ccccc21", "values": [
      {"measurement": "residual activity", "setting": "[1]", "value": 40, "unit": "%"},
      {"measurement": "residual activity", "setting": "[2]", "value": 91, "unit": "%"},
      {"measurement": "residual activity", "setting": "[3]", "value": 85, "unit": "%"},
      {"measurement": "residual activity", "setting": "[4]", "value": 89, "unit": "%"},
      {"measurement": "residual activity", "setting": "[5]", "value": 79, "unit": "%"},
      {"measurement": "residual activity", "setting": "[6]", "value": 81, "unit": "%"},
      {"measurement": "residual activity", "setting": "[7]", "value": 83, "unit": "%"},
      {"measurement": "residual activity", "setting": "[8]", "value": 96, "unit": "%"},
      {"measurement": "residual activity", "setting": "[9]", "value": 86, "unit": "%"},
      {"measurement": "residual activity", "setting": "[10]", "value": 57, "unit": "%"}
    ]}
  ]
}
